High-throughput results from PubChem BioAssay.
A selection: hits, their analogues and other compounds. The true share with any hit is near 0.86%.
CDC25B-CDK2 inh = human CDC25B-CDK2/CyclinA binding inhibition | P30305+P24941 | HTRF CDC25B-CDK2/CyclinA binding, anti-His/anti-Flag; active compounds read high | z-score (no concentration beside the values) | 0.72% of 94,000 active | AID 1259370; in the data active = z-score above about 3.2
TAR Tat displ = HIV-1 TAR-Tat binding disruption; z-score (test concentration not listed); HIV-1 TAR RNA, Tat peptide displacement FRET; active compounds read high; 0.6% of 100,000 active; active = z-score of 3 or more in at least 2 runs
Numbers stand for hits; n = inactive; x = no result given.

SMILES	CDC25B-CDK2 inh	TAR Tat displ
Cc1cccc(Cn2cc3c(=O)[nH]nc-3c3cc(F)ccc32)c1	n	n
Cc1ccc(CSC2=NS(=O)(=O)c3ccc(C)cc3N2)cc1	x	n
O=C(Nc1sc2c(c1C(=O)NCc1ccco1)CCC2)c1csnn1	n	9.3
Nc1ncc(S(=O)(=O)O)s1	n	x
Cc1ccc(Cn2c(/C=C/c3ccco3)nc3ccccc32)cc1	3.56	n
CC(C)Oc1ccc(C2CC(=O)Nc3nc(SCc4cccc(Cl)c4)[nH]c(=O)c32)cc1 (centres undefined)	n	n
O=S(=O)(c1ccc(Br)cc1)N1CCN(Cc2c(F)cccc2F)CC1	n	x
Cc1nn2c(=O)cc(COc3cccc(C)c3C)nc2s1	n	n
O=C(c1cc(-c2ccco2)[nH]n1)N1CCN(S(=O)(=O)c2ccc(Br)cc2)CC1	x	n
O=C(CN1CCSc2ccccc21)NCCCN1CCCC1=O	x	n
O=C(CSC1=NS(=O)(=O)c2ccccc2N1)Nc1ccc(F)cc1F	x	n
CC1CN(C)C(C)C(/C=C(/C#N)C(N)=S)C1=O (centres undefined)	7.9	x
CC(C)(C)c1ccc(NC(=O)N2CCCN(CC(=O)N3CCOCC3)CC2)cc1	n	x
O=C(O)c1ccc2c(c1)[C@@H]1C=CC[C@@H]1[C@H](c1cccc(C(F)(F)F)c1)N2	n	x
O=C1c2cccc(O)c2C(=O)c2c(O)cc(CO)cc21	x	6.22
Cc1ccc2cc(NC(=O)C3CC(=O)N(Cc4ccc(F)cc4)C3)ccc2n1 (centres undefined)	6.57	x
O=C(O)CCCNc1nc(Cl)nc(N2CCCCC2)n1	n	n
CCc1cc2c(=S)[nH]cnc2s1	n	x
CC(Sc1nc2c(c(=O)[nH]1)CCCC2)C(=O)Nc1ccc(F)cc1 (centres undefined)	n	n
CN(C)CCNc1oc(-c2ccc(S(=O)(=O)N3CCc4ccccc4C3)cc2)nc1C#N	n	n
O=C1C(NC2CCCCC2)=C(N2CCCCC2)C(=O)c2ccccc21	5	x
O=c1cc(CSc2nnc(-c3ccccc3F)o2)nc2sccn12	n	n
O=C(CCc1nc2sc3c(c2c(=O)[nH]1)CCCCC3)NC1CCCCC1	x	n
CC1CCN(C(=O)CCc2nc3sc4c(c3c(=O)[nH]2)CCCC4)CC1	x	n
O=C(NCCN1CCCC1)C1=Cc2sc3c(c2CS1)CCCC3	x	n
SMILES	CDC25B-CDK2 inh	TAR Tat displ
Cn1c(=O)c2c(-c3ccccc3Br)n(-c3ccccc3N)cc2n(C)c1=O	n	n
CN(C)c1ccc(CNc2n[nH]c(-c3ccco3)n2)cc1	14.9	n
O=C1COc2ccc(S(=O)(=O)NCCN3CCN(c4ccccc4F)CC3)cc2N1	x	n
COc1ccc(C2CC(=O)N3CN(c4ccc(Br)cc4)CSC3=C2C#N)cc1OC (centres undefined)	5.6	n
CCC(O)c1nc2ccccc2n1Cc1ccccc1C (centres undefined)	n	n
O=C(O)c1cccc(-c2nc3ccccc3[nH]2)c1	n	x
Cn1c(C(=O)N2CCN(C(=O)c3ccco3)CC2)cc2c(=O)[nH]c3ccccc3c21	18	n
O=C(Nc1ccc(F)cc1F)c1c[nH]c(=O)n(-c2ccccc2)c1=O	x	n
O=c1[nH]c(SCc2c(F)cccc2Cl)nc2c1CCC2	n	8.6
COc1ccc(Nc2nc(-c3cc4c(ccc5ccccc54)oc3=O)cs2)cc1	10	x
O=C1COc2cc(S(=O)(=O)Nc3cc(F)ccc3F)c(Cl)cc2N1	x	n
c1ccc2c(OCCCOc3cccc4cccnc34)cccc2c1	6.17	x
Nc1c(C(=O)NCc2ccco2)sc2nc(-c3ccncc3)ccc12	12	n
O=C1COc2cc(-c3c(N4CCCCC4)c(=O)c3=O)ccc2N1	x	n
COc1ccc(S(=O)(=O)N(C(=O)c2ccco2)c2cc3sc(=O)oc3c3ccccc23)cc1	16.4	n
COc1ccc(S(=O)(=O)Oc2nc(-c3cccs3)n(-c3ccccc3)n2)cc1	n	x
COc1ccc(N2CSC3=C(C#N)C(c4ccc(O)c(OC)c4)CC(=O)N3C2)c(OC)c1 (centres undefined)	3.49	n
COc1ccc2ccccc2c1C1CC(=O)N2CN(Cc3ccco3)CSC2=C1C#N (centres undefined)	5.8	n
CCOc1cc(CNc2ccc3[nH]c(=O)[nH]c3c2)cc(Br)c1OCC	n	n
O=C(Nc1ccccc1F)c1[nH]nc2c1COc1ccccc1-2	x	n
COc1ccc(-n2nnc3c(C)nc(-n4nc(C)cc4C)nc32)cc1	n	n
Cc1nc(N)sc1-c1csc(Nc2ccccn2)n1	18.2	x
Fc1ccccc1-c1noc(NCCc2ccccc2)n1	x	n
Cc1ccc(-c2c(NC3CCCC(C)C3C)c(=O)c2=O)cc1 (centres undefined)	x	n
O=C(O)CSCC(=O)Nc1nc(SCc2ccc(Cl)cc2)n[nH]1	6.97	x
SMILES	CDC25B-CDK2 inh	TAR Tat displ
Cc1ccc(C(=O)Nc2ccc(S(=O)(=O)O)c3cc(S(=O)(=O)O)cc(S(=O)(=O)O)c23)cc1NC(=O)c1cccc(NC(=O)Nc2cccc(C(=O)Nc3cc(C(=O)Nc4ccc(S(=O)(=O)O)c5cc(S(=O)(=O)O)cc(S(=O)(=O)O)c45)ccc3C)c2)c1	4.72	n
CCc1cccc2c1N[C@@H](c1ccc(C(=O)O)cc1)[C@H]1CC=C[C@@H]21	n	x
CC1CCC(NC(=O)C2(C)Cn3c(cc4occc43)C(=O)N2Cc2cccs2)CC1 (centres undefined)	x	10.3
Cc1c(C(=O)NCCc2ccsc2)sc2nc3n(c(=O)c12)CCCC3	x	n
COc1cc2ncc(S(=O)(=O)c3ccccc3)c(N3CCCCC3)c2cc1OC	5.93	n
CCOc1cc(C2CC(=O)N3CN(c4ccc(C)c(C)c4)CSC3=C2C#N)ccc1O (centres undefined)	n	n
CC1Cn2cc(C(=O)N3CCN(c4ccccc4)CC3)c(=O)c3c(Cl)ccc(c32)O1 (centres undefined)	x	n
Cc1cc(C(=O)NC(C)c2ccc3c(c2)OCO3)no1 (centres undefined)	x	n
Cn1c2ccccc2c2cnn(CC(=O)NCCCN3CCc4ccccc4C3)c(=O)c21	n	n
N#CC1=C2SCN(Cc3ccccc3)CN2C(=O)CC1c1cccc(F)c1 (centres undefined)	4.9	n
N#CC1=C(N)OC2=C(C(=O)CCC2)C1c1ccc(Cl)cc1 (centres undefined)	n	x
CC1CCC(NC(=O)C2(C)Cn3c(cc4occc43)C(=O)N2Cc2ccco2)CC1 (centres undefined)	x	19.3
CCc1cc(C=N)c([S-])s1.CCc1cc(C=N)c([S-])s1.[Zn+2]	19	x
COc1cc2nc(N3CCCN(C)CC3)nc(NC3CCN(Cc4ccccc4)CC3)c2cc1OC	n	5.1
CCOc1ccc(C2C3=C(CCCC3=O)NC3=C2C(=O)c2ccccc23)cc1 (centres undefined)	n	n
CCOC(=O)CSc1ccc([N+](=O)[O-])cc1Cl	n	x
COCCNC(=O)Nc1ccc2sc(NS(=O)(=O)c3ccccc3)nc2c1	x	n
O=C(NCCCN1CCN(c2ccccc2)CC1)Nc1ccc(F)cc1F	n	n
CCOc1ccccc1NC(=O)N1c2ccccc2NC2=C(C(=O)CCC2)C1c1cccs1 (centres undefined)	x	21.1
COc1ccccc1Nc1nc(-c2c(C)nc3ccccn23)cs1	n	n
COC(=O)Cn1c2ccc(Cl)cc2c2nc3ccccc3nc21	19	n
Cc1cc(C)nc(Nc2nc(-c3ccc(O)c(O)c3)cs2)n1	n	29.2
CCCCN(CC)CCNC(=O)c1cn2c3c(ccc(Cl)c3c1=O)OCC2	x	n
